What all share (assay): DAPPL (digital affinity profiling via proximity ligation, sequencing); 10 mM Tris-HCl pH 7.5, 50 mM NaCl, 1 mM DTT, 4% glycerol, room temperature, 30 min; GST-TFs on glutathione beads, 16-mer random dsDNA library, 0.1% formaldehyde crosslink after washing; high values mean tight binding
One test has as its target T1, FEV (Homo sapiens, UniProt Q99581 1-238).
T1 sequence: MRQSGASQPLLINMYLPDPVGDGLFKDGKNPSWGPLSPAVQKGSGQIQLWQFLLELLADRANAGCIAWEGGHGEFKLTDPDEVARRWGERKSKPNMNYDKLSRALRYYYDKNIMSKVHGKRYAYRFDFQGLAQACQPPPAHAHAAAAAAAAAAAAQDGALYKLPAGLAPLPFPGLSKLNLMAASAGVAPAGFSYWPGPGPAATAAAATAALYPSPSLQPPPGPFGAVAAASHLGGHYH
The following applies: protein: recombinant; tags: N-terminal GST; dsDNA, one strand shown. An outline of the steps:
(§1)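 Binding signal is given per hexamer as its read frequency for a factor divided by its frequency in the tag-only sample. GST-fused human transcription factors were expressed in yeast, captured on glutathione beads, barcoded with DNA and pooled with that sample, then incubated with 200 nmole of a 16-mer random double-stranded DNA library in Tris/NaCl/DTT/glycerol buffer for 30 min at room temperature. The pools were then washed, crosslinked, proximity-ligated, amplified by PCR and sequenced on an Illumina NextSeq500.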

For a further test, the target named is ETV5 (Homo sapiens, UniProt P41161 1-510). Conditions: protein: recombinant; tags: N-terminal GST; dsDNA, one strand shown. An outline of the steps:
as §1

In a further test the target is HSF1 (Homo sapiens, UniProt Q00613 1-529). Conditions: protein: recombinant; tags: N-terminal GST; chain copies: 3; dsDNA, one strand shown. An outline of the steps: as §1
Chain of HSF1 (Q00613 whole entry): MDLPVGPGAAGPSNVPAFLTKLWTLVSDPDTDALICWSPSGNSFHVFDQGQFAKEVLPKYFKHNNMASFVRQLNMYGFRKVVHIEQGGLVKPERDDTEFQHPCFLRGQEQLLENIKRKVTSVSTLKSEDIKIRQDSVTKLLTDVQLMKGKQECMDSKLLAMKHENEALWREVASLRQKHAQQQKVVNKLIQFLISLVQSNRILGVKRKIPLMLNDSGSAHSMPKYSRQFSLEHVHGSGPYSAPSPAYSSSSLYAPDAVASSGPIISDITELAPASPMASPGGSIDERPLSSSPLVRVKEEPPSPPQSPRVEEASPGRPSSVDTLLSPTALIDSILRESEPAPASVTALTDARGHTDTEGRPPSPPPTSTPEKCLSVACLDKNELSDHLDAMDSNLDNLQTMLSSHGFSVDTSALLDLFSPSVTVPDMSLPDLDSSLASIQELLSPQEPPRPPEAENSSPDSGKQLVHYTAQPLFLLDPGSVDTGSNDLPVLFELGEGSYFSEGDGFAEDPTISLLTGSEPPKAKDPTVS
Another test concerns the target ELF4 (Homo sapiens, UniProt Q99607 1-663). The following applies: protein: recombinant; tags: N-terminal GST; dsDNA, one strand shown. Put shortly: as §1
Another test addresses T2, ELK4 (Homo sapiens, UniProt P28324-2 1-405).
T2 sequence: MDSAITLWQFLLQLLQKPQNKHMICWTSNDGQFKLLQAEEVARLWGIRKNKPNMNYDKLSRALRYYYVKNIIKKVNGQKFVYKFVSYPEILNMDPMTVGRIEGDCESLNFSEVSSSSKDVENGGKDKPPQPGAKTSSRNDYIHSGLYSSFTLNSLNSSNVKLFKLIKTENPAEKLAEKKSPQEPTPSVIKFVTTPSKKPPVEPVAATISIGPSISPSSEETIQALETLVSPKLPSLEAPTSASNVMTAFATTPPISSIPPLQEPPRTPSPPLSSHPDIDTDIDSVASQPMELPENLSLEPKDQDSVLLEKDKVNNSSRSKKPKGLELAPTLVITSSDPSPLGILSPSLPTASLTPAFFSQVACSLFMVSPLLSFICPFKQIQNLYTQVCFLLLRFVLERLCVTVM
The following applies: protein: recombinant; tags: N-terminal GST; dsDNA, one strand shown. An outline of the steps:
as §1

In the next test the target is T3, ETV2 (Homo sapiens, UniProt O00321 1-342).
T3 sequence: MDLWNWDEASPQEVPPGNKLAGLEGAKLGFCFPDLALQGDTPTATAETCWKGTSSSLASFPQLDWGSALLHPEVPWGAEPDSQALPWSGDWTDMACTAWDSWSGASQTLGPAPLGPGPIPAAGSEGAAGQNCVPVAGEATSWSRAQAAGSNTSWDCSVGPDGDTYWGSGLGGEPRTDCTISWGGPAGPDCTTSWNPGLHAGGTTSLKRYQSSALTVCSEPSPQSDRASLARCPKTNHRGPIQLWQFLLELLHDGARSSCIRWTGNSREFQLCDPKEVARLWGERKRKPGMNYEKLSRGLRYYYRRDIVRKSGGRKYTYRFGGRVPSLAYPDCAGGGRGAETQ
Conditions: protein: recombinant; tags: N-terminal GST; dsDNA, one strand shown. Put shortly:
as §1

In another test the target is T4, ELF3 (Homo sapiens, UniProt P78545 1-371).
T4 sequence: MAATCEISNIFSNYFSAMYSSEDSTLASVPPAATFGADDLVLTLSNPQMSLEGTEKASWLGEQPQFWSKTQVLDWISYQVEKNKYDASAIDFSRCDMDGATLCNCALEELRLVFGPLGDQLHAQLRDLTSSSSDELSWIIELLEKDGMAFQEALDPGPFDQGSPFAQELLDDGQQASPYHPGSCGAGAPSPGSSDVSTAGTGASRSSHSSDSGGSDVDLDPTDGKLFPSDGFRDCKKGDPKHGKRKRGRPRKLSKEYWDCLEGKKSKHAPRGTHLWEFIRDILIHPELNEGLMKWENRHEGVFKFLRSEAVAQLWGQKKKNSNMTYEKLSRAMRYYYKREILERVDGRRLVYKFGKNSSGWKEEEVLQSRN
Conditions: protein: recombinant; tags: N-terminal GST; dsDNA, one strand shown. An outline of the steps: as §1

A further test deals with CRX (Homo sapiens, UniProt O43186 1-299). The following applies: protein: recombinant; tags: N-terminal GST; dsDNA, one strand shown. Put shortly: as §1
Chain of CRX (O43186 whole entry): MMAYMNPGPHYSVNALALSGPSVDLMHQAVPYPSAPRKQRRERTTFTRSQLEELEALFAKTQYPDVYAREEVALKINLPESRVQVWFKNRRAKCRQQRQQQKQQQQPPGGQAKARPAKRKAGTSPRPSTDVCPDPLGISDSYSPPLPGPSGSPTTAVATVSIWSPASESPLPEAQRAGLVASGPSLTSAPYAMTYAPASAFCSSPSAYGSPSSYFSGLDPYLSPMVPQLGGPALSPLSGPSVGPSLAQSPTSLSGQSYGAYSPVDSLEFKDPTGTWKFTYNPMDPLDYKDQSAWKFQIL
For the next test, the target named is ETV1 (Homo sapiens, UniProt P50549 1-477). The following applies: protein: recombinant; tags: N-terminal GST; dsDNA, one strand shown. Put shortly:
as §1

The target of a further test is T5, SPIC (Homo sapiens, UniProt Q8N5J4 1-248).
T5 sequence: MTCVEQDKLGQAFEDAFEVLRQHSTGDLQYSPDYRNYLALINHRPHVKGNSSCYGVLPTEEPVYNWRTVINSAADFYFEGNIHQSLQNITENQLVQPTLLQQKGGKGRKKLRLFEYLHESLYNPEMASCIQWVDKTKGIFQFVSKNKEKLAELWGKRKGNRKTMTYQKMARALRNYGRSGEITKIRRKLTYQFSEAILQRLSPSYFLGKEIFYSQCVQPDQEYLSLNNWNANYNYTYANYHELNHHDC
Conditions: protein: recombinant; tags: N-terminal GST; dsDNA, one strand shown. An outline of the steps: as §1

Experimental findings from article PMC7862700, “An all-to-all approach to the identification of sequence-specific readers for epigenetic DNA modifications on cytosine” are described below.

Chain of ELF4 (Q99607 whole entry): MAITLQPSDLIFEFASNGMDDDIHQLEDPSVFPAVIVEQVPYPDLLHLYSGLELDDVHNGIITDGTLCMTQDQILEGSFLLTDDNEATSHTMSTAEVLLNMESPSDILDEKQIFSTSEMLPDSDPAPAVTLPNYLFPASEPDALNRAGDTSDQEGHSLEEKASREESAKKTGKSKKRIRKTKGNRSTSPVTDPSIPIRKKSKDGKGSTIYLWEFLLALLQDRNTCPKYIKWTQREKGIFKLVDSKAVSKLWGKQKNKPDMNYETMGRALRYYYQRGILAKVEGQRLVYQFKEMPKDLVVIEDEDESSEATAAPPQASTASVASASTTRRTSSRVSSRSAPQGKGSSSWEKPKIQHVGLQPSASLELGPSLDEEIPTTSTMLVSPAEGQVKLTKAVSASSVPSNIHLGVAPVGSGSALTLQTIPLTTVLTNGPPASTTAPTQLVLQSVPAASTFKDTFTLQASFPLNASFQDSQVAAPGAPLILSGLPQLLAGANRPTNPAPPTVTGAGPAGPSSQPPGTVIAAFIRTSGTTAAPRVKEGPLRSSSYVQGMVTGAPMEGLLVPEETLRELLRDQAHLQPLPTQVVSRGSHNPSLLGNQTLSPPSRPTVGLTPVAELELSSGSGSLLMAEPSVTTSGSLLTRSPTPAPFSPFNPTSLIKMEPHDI
Chain of ETV1 (P50549 whole entry): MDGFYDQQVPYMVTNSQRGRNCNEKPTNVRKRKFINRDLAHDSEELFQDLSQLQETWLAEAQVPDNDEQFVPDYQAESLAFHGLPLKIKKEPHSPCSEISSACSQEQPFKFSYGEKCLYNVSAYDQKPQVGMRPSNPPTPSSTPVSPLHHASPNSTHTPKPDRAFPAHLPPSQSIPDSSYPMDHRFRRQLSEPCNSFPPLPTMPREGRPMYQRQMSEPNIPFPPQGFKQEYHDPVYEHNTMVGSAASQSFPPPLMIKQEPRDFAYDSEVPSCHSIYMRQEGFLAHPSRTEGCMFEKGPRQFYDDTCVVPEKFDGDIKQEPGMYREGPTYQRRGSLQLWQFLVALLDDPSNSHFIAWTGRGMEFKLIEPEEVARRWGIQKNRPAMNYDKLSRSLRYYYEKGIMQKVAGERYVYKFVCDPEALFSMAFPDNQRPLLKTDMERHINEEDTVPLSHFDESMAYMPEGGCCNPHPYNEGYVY
Chain of ETV5 (P41161 whole entry): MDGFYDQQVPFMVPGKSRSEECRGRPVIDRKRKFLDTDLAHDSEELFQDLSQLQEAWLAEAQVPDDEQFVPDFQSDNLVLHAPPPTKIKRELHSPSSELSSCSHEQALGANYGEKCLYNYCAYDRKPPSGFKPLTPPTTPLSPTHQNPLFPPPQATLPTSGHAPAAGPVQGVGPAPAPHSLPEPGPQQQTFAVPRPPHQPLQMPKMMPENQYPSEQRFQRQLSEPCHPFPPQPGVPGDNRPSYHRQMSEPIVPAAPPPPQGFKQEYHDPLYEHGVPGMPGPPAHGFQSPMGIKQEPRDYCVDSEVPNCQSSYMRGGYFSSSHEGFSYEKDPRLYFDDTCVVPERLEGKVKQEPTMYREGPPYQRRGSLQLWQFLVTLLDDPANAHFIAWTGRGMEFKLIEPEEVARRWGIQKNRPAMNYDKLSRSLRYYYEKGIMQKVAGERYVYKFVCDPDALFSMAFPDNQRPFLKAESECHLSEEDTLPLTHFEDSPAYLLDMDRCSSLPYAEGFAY

Turning to AAGGTA, the binding signal with FEV was 1.02 fold enrichment (6-mer frequency, TF over GST control); in the test with ETV5, 1.11 fold enrichment (6-mer frequency, TF over GST control); in the test with HSF1, 1.11 fold enrichment (6-mer frequency, TF over GST control); in the test with ELF4, 1.1 fold enrichment (6-mer frequency, TF over GST control); in the test with ELK4, 1.14 fold enrichment (6-mer frequency, TF over GST control); with ETV2, 1.07 fold enrichment (6-mer frequency, TF over GST control). In addition, the binding signal with ELF3 was 1.16 fold enrichment (6-mer frequency, TF over GST control); with CRX, 1.05 fold enrichment (6-mer frequency, TF over GST control); in the test with ETV1, 1.11 fold enrichment (6-mer frequency, TF over GST control).
For the sequence CGATGA, the binding signal in the test with ETV5 was 1.05 fold enrichment (6-mer frequency, TF over GST control); with HSF1 it was 1.02 fold enrichment (6-mer frequency, TF over GST control); with ELF4 it was 1.06 fold enrichment (6-mer frequency, TF over GST control); with ELK4 it was 1.01 fold enrichment (6-mer frequency, TF over GST control).
Consider TACTAG, for which the binding signal with ETV5 is 1.05 fold enrichment (6-mer frequency, TF over GST control); with HSF1, 1.81 fold enrichment (6-mer frequency, TF over GST control); with SPIC, 1.02 fold enrichment (6-mer frequency, TF over GST control); in the test with ETV2, 1.17 fold enrichment (6-mer frequency, TF over GST control); with CRX, 1.3 fold enrichment (6-mer frequency, TF over GST control).
On to AAAAGA, for which the binding signal was 1.07 fold enrichment (6-mer frequency, TF over GST control) with FEV; 1.12 fold enrichment (6-mer frequency, TF over GST control) in the test with ETV5; 1.43 fold enrichment (6-mer frequency, TF over GST control) with HSF1; 1.2 fold enrichment (6-mer frequency, TF over GST control) in the test with ELF4; 1.2 fold enrichment (6-mer frequency, TF over GST control) with ELK4; 1.1 fold enrichment (6-mer frequency, TF over GST control) in the test with ETV2. For the same sequence, the binding signal is 1.17 fold enrichment (6-mer frequency, TF over GST control) with ELF3; 1.28 fold enrichment (6-mer frequency, TF over GST control) with CRX; 1.14 fold enrichment (6-mer frequency, TF over GST control) with ETV1.
For AACCAT, the binding signal with FEV was 1.15 fold enrichment (6-mer frequency, TF over GST control); with ETV5, 1.15 fold enrichment (6-mer frequency, TF over GST control); with HSF1, 1.15 fold enrichment (6-mer frequency, TF over GST control); with ELF4, 1.15 fold enrichment (6-mer frequency, TF over GST control); in the test with ELK4 it was 1.21 fold enrichment (6-mer frequency, TF over GST control); with ETV2, 1.2 fold enrichment (6-mer frequency, TF over GST control). For the same sequence, the binding signal with ELF3 is 1.1 fold enrichment (6-mer frequency, TF over GST control); in the test with CRX it was 1.05 fold enrichment (6-mer frequency, TF over GST control); in the test with ETV1 it was 1.06 fold enrichment (6-mer frequency, TF over GST control).
On to TTACGC, for which the binding signal was 1.1 fold enrichment (6-mer frequency, TF over GST control) with FEV; 1.19 fold enrichment (6-mer frequency, TF over GST control) in the test with ETV5; 1.39 fold enrichment (6-mer frequency, TF over GST control) with HSF1; 1.19 fold enrichment (6-mer frequency, TF over GST control) in the test with ELF4; 1.04 fold enrichment (6-mer frequency, TF over GST control) with ELK4; 1.16 fold enrichment (6-mer frequency, TF over GST control) with ETV2. For the same sequence, the binding signal was 1.01 fold enrichment (6-mer frequency, TF over GST control) with ELF3; 1.81 fold enrichment (6-mer frequency, TF over GST control) with CRX; 1.13 fold enrichment (6-mer frequency, TF over GST control) with ETV1.
On to ATAGCA, for which the binding signal with FEV is 1.13 fold enrichment (6-mer frequency, TF over GST control); with ETV5, 1.17 fold enrichment (6-mer frequency, TF over GST control); with HSF1, 1.02 fold enrichment (6-mer frequency, TF over GST control); with ELF4 it was 1.16 fold enrichment (6-mer frequency, TF over GST control); in the test with ELK4, 1.15 fold enrichment (6-mer frequency, TF over GST control); with ETV2, 1.13 fold enrichment (6-mer frequency, TF over GST control). Further, the binding signal was 1.25 fold enrichment (6-mer frequency, TF over GST control) in the test with ELF3; 1.07 fold enrichment (6-mer frequency, TF over GST control) with CRX; 1.1 fold enrichment (6-mer frequency, TF over GST control) with ETV1.
Consider TAGTGT, for which the binding signal was 1.02 fold enrichment (6-mer frequency, TF over GST control) in the test with FEV; 1.12 fold enrichment (6-mer frequency, TF over GST control) in the test with ETV5; 1.15 fold enrichment (6-mer frequency, TF over GST control) with HSF1; 1.11 fold enrichment (6-mer frequency, TF over GST control) with ELF4; 1.4 fold enrichment (6-mer frequency, TF over GST control) in the test with ELK4; 1.06 fold enrichment (6-mer frequency, TF over GST control) with ETV2. For the same sequence, the binding signal with ELF3 was 1.21 fold enrichment (6-mer frequency, TF over GST control); with CRX it was 1.29 fold enrichment (6-mer frequency, TF over GST control); in the test with ETV1, 1.21 fold enrichment (6-mer frequency, TF over GST control).
